{
  "source": "PubChem BioAssay AID488969",
  "about": "(Vanderbilt High Throughput Screening Facility, 2010)",
  "note": "Whole data set: some 110,000 compounds, median “z-score” near -0.1, cut for the highest 2% near 2. The list comes from a sample in which the highest values are over-represented; it also holds similar structures and randomly drawn compounds. Calls of active or inactive are those of the source.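 The calls were made as follows: active = z-score in the third read window above 3 or below -3; inactive = the rest.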",
  "data": [
    {"target": "Metabotropic glutamate receptor 8 (Rattus norvegicus) (UniProt P70579)", "sequence (P70579 whole entry, looked up)": "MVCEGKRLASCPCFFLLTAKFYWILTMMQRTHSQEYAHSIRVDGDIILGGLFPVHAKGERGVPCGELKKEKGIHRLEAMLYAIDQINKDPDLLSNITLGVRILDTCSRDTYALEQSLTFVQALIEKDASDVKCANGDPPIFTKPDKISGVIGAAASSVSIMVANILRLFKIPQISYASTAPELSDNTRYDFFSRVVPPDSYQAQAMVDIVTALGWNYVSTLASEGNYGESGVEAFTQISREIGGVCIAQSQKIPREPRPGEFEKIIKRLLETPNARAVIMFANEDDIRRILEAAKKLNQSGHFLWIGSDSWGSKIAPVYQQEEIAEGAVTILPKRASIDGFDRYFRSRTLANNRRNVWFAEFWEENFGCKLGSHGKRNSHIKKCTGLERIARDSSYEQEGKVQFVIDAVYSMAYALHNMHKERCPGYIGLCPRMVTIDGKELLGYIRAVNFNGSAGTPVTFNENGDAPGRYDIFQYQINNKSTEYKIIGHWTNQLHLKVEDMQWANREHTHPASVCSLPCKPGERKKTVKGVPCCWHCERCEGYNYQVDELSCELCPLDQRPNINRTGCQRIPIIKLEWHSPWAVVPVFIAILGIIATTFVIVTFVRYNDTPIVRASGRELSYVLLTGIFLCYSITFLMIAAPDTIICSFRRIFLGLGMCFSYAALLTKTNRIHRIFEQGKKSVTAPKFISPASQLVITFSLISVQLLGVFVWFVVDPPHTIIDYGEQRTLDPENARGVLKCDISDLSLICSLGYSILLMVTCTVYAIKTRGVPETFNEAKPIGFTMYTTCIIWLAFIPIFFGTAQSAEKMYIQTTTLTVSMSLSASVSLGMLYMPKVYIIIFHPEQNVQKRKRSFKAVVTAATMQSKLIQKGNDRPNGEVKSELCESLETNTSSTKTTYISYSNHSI", "assay": "mGluR8 Gi/Go-coupled signaling modulation – cell-based, rat, thallium flux, HTS, primary screen (AID 488969)", "details": "HEK293 rat mGluR8, GIRK (G protein-gated inwardly rectifying potassium channel) thallium flux, FluoZin2; at 10 µM; stronger effect = higher value; submaximal glutamate (EC20) added with thallium", "values": [
      {"smiles": "O=C(CCC(NC(=O)OCc1ccccc1)C(=O)OCC(=O)N1CCCCC1)OCC(=O)N1CCCCC1", "note": "(centres undefined)", "z-score": 0.254},
      {"smiles": "Cc1ccc(-c2cc(-c3cccs3)[nH]n2)c(O)c1", "z-score": 2.77},
      {"smiles": "COC(=O)c1c(NC(=O)COC(=O)[C@@H](NS(=O)(=O)c2ccccc2)C(C)C)sc2c1CCC2", "z-score": 0.129},
      {"smiles": "COC(=O)CSc1nc2nc(C)cc(C)n2n1", "z-score": -0.251},
      {"smiles": "Nc1c(C(=O)N2CCCCC2)sc(=S)n1-c1ccccc1", "z-score": -0.163},
      {"smiles": "CCCCOc1c(Br)cc(/C=N/O)cc1OCC", "z-score": 2.8},
      {"smiles": "CC(=O)c1cccc(NC(=O)COC(=O)c2cccc(N3C(=O)c4ccccc4C3=O)c2)c1", "z-score": 0.155},
      {"smiles": "COc1cccc2[nH]c3c(N4CCC(C(N)=O)CC4)ncnc3c12", "z-score": 0.0357},
      {"smiles": "CCN1CCCC1CNC(=O)CS(=O)(=O)Cc1nc(-c2ccccc2C)oc1C", "note": "(centres undefined)", "z-score": 1.21},
      {"smiles": "COC(=O)Nc1c(-c2ccccc2)nc2ccccn12", "z-score": -0.126},
      {"smiles": "COc1ccc(C(=O)n2nc(C)cc2C)cc1OC", "z-score": -0.221},
      {"smiles": "Cc1cccc(NC(=O)c2cc(Cl)sc2Cl)c1C", "z-score": 0.0762},
      {"smiles": "Cc1ccc(Cl)cc1NC(=O)Cn1cccc1", "z-score": -0.44},
      {"smiles": "S=c1nc(C2CC2)[nH]c2ccccc12", "z-score": "9.36 (active)"},
      {"smiles": "CCN(CC)S(=O)(=O)c1cccc(NC(=O)COc2ccc(C#N)cc2OC)c1", "z-score": -0.191},
      {"smiles": "O=C(Nc1cccc(Cl)c1)Nc1cccc(Cl)c1", "z-score": 0.0262},
      {"smiles": "O=C(Nc1ccc(CN2CCOCC2)cc1)c1cc2ccccn2n1", "z-score": "4.59 (active)"},
      {"smiles": "CCOC(=O)c1cnc(-c2ccccc2)nc1Oc1ccccc1", "z-score": -0.19},
      {"smiles": "Cc1ccc(S(=O)(=O)N(C)/C(=N/S(=O)(=O)c2ccccc2)c2ccccc2)cc1", "z-score": -0.162},
      {"smiles": "O=C(CSc1ccc2ccccc2c1)NCc1cccs1", "z-score": 0.0417},
      {"smiles": "Cc1sc2ncnc(SCC(=O)NC3CC3)c2c1C", "z-score": 0.845},
      {"smiles": "COC(=O)c1ccc(Cl)c(NC(=O)CN(c2ccc(OC)c(OC)c2)S(C)(=O)=O)c1", "z-score": 2.1},
      {"smiles": "CCOC(=O)c1c(C)[nH]c(C2=NNC(=Nc3ccccc3OC)SC2)c1C", "z-score": -0.32},
      {"smiles": "C=C1c2cc(C)ccc2NC(=O)N1c1ccc(C)cc1", "z-score": -0.68},
      {"smiles": "CCn1c(SCC(=O)c2ccc(NC(C)=O)c(OC)c2)nnc1-c1ccc(NS(C)(=O)=O)cc1", "z-score": -0.0548},
      {"smiles": "COCCCNS(=O)(=O)c1ccc(OC)c(Cl)c1Cl", "z-score": 0.284},
      {"smiles": "O=C(N/N=C/c1c[nH]c2ccccc12)c1cc(-c2cccc3ccccc23)n[nH]1", "z-score": -0.463},
      {"smiles": "Cc1cc(C(=O)NC(C)c2ccc3c(c2)OCO3)cs1", "note": "(centres undefined)", "z-score": 0.0632},
      {"smiles": "COc1cccc(-c2csc(N3CCN(C(=S)Nc4cccc(Cl)c4)CC3)n2)c1", "z-score": 0.143},
      {"smiles": "CCC(=O)Nc1cccc(NC(=S)NC(=O)c2ccccc2)c1", "z-score": -0.455},
      {"smiles": "Cc1nn(-c2ccc(C(F)(F)F)cn2)c(C)c1Oc1ccccc1O", "z-score": 2.25},
      {"smiles": "Cc1cc(C)n(C(=O)c2ccc(C)c(F)c2F)n1", "z-score": -0.238},
      {"smiles": "O=C(CSc1nc2ccccc2[nH]1)N=Nc1c(O)[nH]c2ccccc12", "z-score": -0.572},
      {"smiles": "CCCC(=O)NC(=S)Nc1ccccc1C(F)(F)F", "z-score": 0.25},
      {"smiles": "Cc1ccc(/C=C/S(=O)(=O)N2CCC(C(=O)O)CC2)cc1", "z-score": -0.628},
      {"smiles": "COC(=O)N/N=C/c1cc(C)n(-c2cccc3ccccc23)c1C", "z-score": 0.0823},
      {"smiles": "Cc1cccc(N(C(=O)c2csnn2)C(C(=O)NC(C)(C)C)c2ccncc2)c1", "note": "(centres undefined)", "z-score": -0.134},
      {"smiles": "CCOc1cccc(CNCCO)c1OCc1ccc(Cl)cc1Cl", "z-score": 0.93},
      {"smiles": "CCOC(=O)c1sc(NN=C(C(=O)OC)C(=O)OC)c(C(=O)OCC)c1C", "z-score": 2.57},
      {"smiles": "CC12CCC(C(=O)N(CC(O)CN3CCCCC3)C1=O)C2(C)C", "note": "(centres undefined)", "z-score": 0.169},
      {"smiles": "CCN1CCN(C(c2ccc(OC)cc2)C(O)C(=O)c2c[nH]c3ccccc23)CC1", "note": "(centres undefined)", "z-score": 0.0792},
      {"smiles": "CCOc1[nH]n(-c2ccc(Cl)cc2)c(=O)c1C=Nc1ccc(C)cc1", "z-score": -0.176},
      {"smiles": "Cc1cccc(NC(=S)NNC(=O)Cc2ccccc2)c1", "z-score": 0.0541},
      {"smiles": "CN1C(=O)/C(=C/c2ccc3c(c2)OCO3)N=C1c1ccccc1", "z-score": 0.393},
      {"smiles": "COc1ccc(-c2csc(Nc3cccnc3)n2)cc1OC", "z-score": -0.0895},
      {"smiles": "O=C(Cc1ccccc1)N/N=C/c1ccc([N+](=O)[O-])s1", "z-score": 0.543},
      {"smiles": "CCOCCCn1c(SCC(=O)NC(C)C)nc2ccccc2c1=O", "z-score": 0.328},
      {"smiles": "Cc1cc(NS(=O)(=O)c2ccc(NC(=S)NC(=O)c3ccc(F)cc3)cc2)no1", "z-score": -0.0103},
      {"smiles": "CCC(C)c1ccc(NC(=S)Nc2ccc(OC)c(OC)c2)cc1", "note": "(centres undefined)", "z-score": "5.09 (active)"},
      {"smiles": "CCCOc1ccc(C2(C(=O)O)CCCC2)cc1", "z-score": 0.219},
      {"smiles": "O=C(N=Nc1c(O)n(Cc2ccccc2)c2ccccc12)c1ccc(O)cc1", "z-score": -0.143},
      {"smiles": "COc1ccc(-c2nnc(SCC(=O)Nc3ccc4c(c3)OCCO4)n2N)cc1OC", "z-score": -0.393},
      {"smiles": "CC1CCCCN1CCn1c(=S)[nH]c2ncccc2c1=O", "note": "(centres undefined)", "z-score": 1.22},
      {"smiles": "O=C(Oc1ccccc1)c1cc2ccccc2o1", "z-score": 2.68},
      {"smiles": "COc1ccc(-c2nnc(NC(=O)c3ccc(S(=O)(=O)N4COCC4(C)C)cc3)o2)cc1", "z-score": 1.22},
      {"smiles": "CCCc1cc(-c2n[nH]c(=S)n2C(C)c2ccccc2)cs1", "note": "(centres undefined)", "z-score": "10.9 (active)"},
      {"smiles": "O=C(O)C1CC(=O)n2c(nc3ccccc32)S1", "note": "(centres undefined)", "z-score": 0.555},
      {"smiles": "Cc1c(NC(=O)C2C3C=CC(C3)C2C(=O)O)c(=O)n(-c2ccccc2)n1C", "note": "(centres undefined)", "z-score": 0.15},
      {"smiles": "CC(=O)c1cc2c(cc1NC(=O)CN1CCCCC1C)OCO2", "note": "(centres undefined)", "z-score": -0.0192},
      {"smiles": "S=c1[nH]nc(-c2ccncc2)n1Cc1ccccc1", "z-score": 1.42},
      {"smiles": "COCC(C)n1c(SCC(=O)NNC(=O)c2ccccc2)nc2ccccc2c1=O", "note": "(centres undefined)", "z-score": -0.346},
      {"smiles": "CC1(C)CC(=O)C=C(NC2CCCCCCC2)C1", "z-score": -0.289},
      {"smiles": "CC1CCN(Cc2nnnn2-c2cccc([N+](=O)[O-])c2)CC1", "z-score": -0.243},
      {"smiles": "N=c1c2c(-c3ccccc3)c(-c3ccccc3)n(Cc3ccccc3)c2ncn1CCO", "z-score": 0.392},
      {"smiles": "Cc1nnc2n(Cc3ccccc3)c(=O)c3c4c(sc3n12)COC(C)(C)C4", "z-score": 0.198},
      {"smiles": "Cc1ccc(NC(=O)COC(=O)c2sccc2C)cc1S(=O)(=O)N1CCOCC1", "z-score": 1.38},
      {"smiles": "COCC(C)NC(=O)c1ccccc1OC(C)=O", "note": "(centres undefined)", "z-score": -0.44},
      {"smiles": "CC(C)CN1C(=O)/C(=C/c2cccs2)NC1=S", "z-score": "15.8 (active)"},
      {"smiles": "O=C(COc1ccc(OCc2ccccc2)cc1)NC1CCOC1=O", "note": "(centres undefined)", "z-score": -0.0067}
    ]}
  ]
}
